Experimental data from the supplement of paper PMC12282887.
± gives the standard deviation of the averaged measurements.

Test system: E. coli BW25113 marRABp lux reporter
Assay: promoter activity interaction Z-score (Lux/OD deviation from empty-vector control); higher = stronger promoter induction by the compound
Description: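 E. coli BW25113 (wild type or ΔmarA/ΔsoxS/Δrob) carrying pTU175 luxCDABE promoter reporters was grown in LB in 384-well plates at 37°C with each of 94 compounds at 4 two-fold concentrations, in biological duplicates. Luminescence and OD600 were read every 30 min for 12 h and integrated as AUC over 8 h (0-8 h WT, 1-9 h mutants). Lux AUC was divided by OD AUC; the interaction score is the residual of a Huber robust fit of each promoter against the empty-vector control, then Z-transformed per promoter.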

Row | SMILES | promoter activity interaction Z-score (0.038 µg/ml, genetic background: wild type) | promoter activity interaction Z-score (0.038 µg/ml, genetic background: ΔmarA) | promoter activity interaction Z-score (0.038 µg/ml, genetic background: Δrob) | promoter activity interaction Z-score (0.038 µg/ml, genetic background: ΔsoxS) | promoter activity interaction Z-score (0.076 µg/ml, genetic background: wild type) | promoter activity interaction Z-score (0.076 µg/ml, genetic background: ΔmarA) | promoter activity interaction Z-score (0.076 µg/ml, genetic background: Δrob) | promoter activity interaction Z-score (0.076 µg/ml, genetic background: ΔsoxS) | promoter activity interaction Z-score (0.15 µg/ml, genetic background: wild type) | promoter activity interaction Z-score (0.15 µg/ml, genetic background: ΔmarA) | promoter activity interaction Z-score (0.15 µg/ml, genetic background: Δrob) | promoter activity interaction Z-score (0.15 µg/ml, genetic background: ΔsoxS) | promoter activity interaction Z-score (0.3 µg/ml, genetic background: wild type) | promoter activity interaction Z-score (2.6 µg/ml, genetic background: wild type) | promoter activity interaction Z-score (2.6 µg/ml, genetic background: ΔmarA) | promoter activity interaction Z-score (2.6 µg/ml, genetic background: Δrob) | promoter activity interaction Z-score (2.6 µg/ml, genetic background: ΔsoxS) | promoter activity interaction Z-score (5.3 µg/ml, genetic background: wild type) | promoter activity interaction Z-score (5.3 µg/ml, genetic background: ΔmarA) | promoter activity interaction Z-score (5.3 µg/ml, genetic background: Δrob) | promoter activity interaction Z-score (5.3 µg/ml, genetic background: ΔsoxS) | promoter activity interaction Z-score (10.6 µg/ml, genetic background: wild type) | promoter activity interaction Z-score (10.6 µg/ml, genetic background: ΔmarA) | promoter activity interaction Z-score (10.6 µg/ml, genetic background: Δrob) | promoter activity interaction Z-score (10.6 µg/ml, genetic background: ΔsoxS) | promoter activity interaction Z-score (21.1 µg/ml, genetic background: wild type) | promoter activity interaction Z-score (21.1 µg/ml, genetic background: ΔmarA) | promoter activity interaction Z-score (21.1 µg/ml, genetic background: Δrob) | promoter activity interaction Z-score (21.1 µg/ml, genetic background: ΔsoxS)
1 | Cc1c(N)nc([C@H](CC(N)=O)NC[C@H](N)C(N)=O)nc1C(=O)N[C@H](C(=O)N[C@H](C)[C@@H](O)[C@H](C)C(=O)N[C@H](C(=O)NCCc1nc(-c2nc(C(=O)NCCC[S+](C)C)cs2)cs1)[C@@H](C)O)[C@@H](OC1OC(CO)C(O)C(O)C1OC1OC(CO)C(O)C(OC(N)=O)C1O)c1cnc[nH]1 (some centres undefined) [Bleomycin] | -0.417 ± 0.23 | -0.0394 ± 0.031 | -0.132 ± 0.16 | 0.0622 ± 0.095 | 0.0986 ± 0.2 | 0.278 ± 0.39 | 0.331 ± 0.28 | 0.321 ± 0.053 | 0.24 ± 0.21 | 0.245 ± 0.13 | 0.652 ± 0.46 | 0.457 ± 0.048 | 2.68 ± 0.29 | – | – | – | – | – | – | – | – | – | – | – | – | – | – | – | –
2 | CC(=O)N[C@H]1[C@@H](O[C@@H]2O[C@H](CC(O)[C@H]3O[C@@H](n4ccc(=O)[nH]c4=O)[C@H](O)[C@@H]3O)[C@H](O)[C@H](O)[C@H]2NC(=O)/C=C/CC(C)C)O[C@H](CO)[C@@H](N)[C@@H]1O (some centres undefined) [Tunicamycin] | – | – | – | – | – | – | – | – | – | – | – | – | – | -0.437 ± 0.048 | -0.39 ± 0.54 | -0.2 ± 0.15 | -0.379 ± 0.38 | -0.455 ± 0.15 | -0.634 ± 0.41 | -0.284 ± 0.008 | -0.282 ± 0.18 | -0.326 ± 0.14 | -0.464 ± 0.54 | -0.127 ± 0.2 | -0.485 ± 0.34 | -0.471 ± 0.16 | -0.634 ± 0.25 | -0.663 ± 0.56 | -0.645 ± 0.46
